Here are results for 17 compounds from PubChem BioAssay (EPA / NIEHS).

Molecules are shown by their SMILES. “And” between values parts separate entries of the source, which are not always exact repeats. Identical values can stand only once. Where a structure was tested more than once in an assay, its records may differ in their call. The source made the active and inactive calls. Rule for the calls: active = hit-call score of the fitted dose curve at least 0.9, where 1 is the maximum; inactive = score below 0.9.

A short description of experiment [1]: APR_HepG2_NuclearSize_72hr: Apredica 72-hour HepG2 Assay for Nuclear Size (AID 2282925). To be noted: high-content imaging, actives raise or lower the signal. The gist of the method:
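Nuclear size was read by high-content imaging of Hoechst 33342 stain after formaldehyde fixation. Compounds ran 72 h on HepG2 at 0.39 to 200 uM, with final DMSO 0.5% v/v. Curves fitted both directions relative to DMSO control.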

Experiment [2] deals with CCAAT/enhancer-binding protein beta (Homo sapiens) (UniProt P17676). In words: ATG_C_EBP_CIS: Attagene CIS-FACTORIAL HepG2 Assay for human CCAAT/Enhancer Binding Protein (C/EBP) beta (AID 2282927). The conditions noted are these: HepG2 Attagene cis-factorial transcription factor reporter; actives raise or lower the signal. In short, it runs like this:
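Endogenous transcription factor activity in human liver HepG2 cells is inferred from induction of a CEBPB-linked reporter mRNA. Exposure lasts 24 h; activity is fitted in both directions relative to DMSO.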

Experiment [3] is described as follows: ATG_CMV_CIS: Attagene CIS-FACTORIAL HepG2 Assay for human CMV (Internal Marker) (AID 2282928).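 Note: endpoint acts as a background internal control marker rather than a target.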 To be noted: HepG2 CMV promoter reporter, transcription factor profiling; actives raise or lower the signal. In short, it runs like this: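 Readout: fluorescent reporter cDNA fragments separated by capillary electrophoresis after RT-PCR and HpaI cut. Cells: HepG2 carrying transfected cis-promoter reporter constructs, dosed 24 h. Endpoint serves as background internal-marker control, fit bidirectionally versus DMSO.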

Experiment [4] in a line: ATG_DR4_LXR_CIS: Attagene CIS-FACTORIAL HepG2 Assay for human Liver X Receptor (LXR), DR4 submotif (AID 2282929). To be noted: HepG2 Attagene DR4 cis-reporter, mRNA transcription; actives raise or lower the signal. The gist of the method:
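After transient transfection with multiplexed cis-promoter reporter units, HepG2 cells received test chemicals for 24 h. Reporter mRNA induction, detected by fluorescence after RT-PCR and capillary electrophoresis, was scored relative to DMSO.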

For experiment [5], the target named is Aryl hydrocarbon receptor (Homo sapiens) (UniProt P35869). As to the kind of experiment: ATG_Ahr_CIS: Attagene CIS-FACTORIAL HepG2 Assay for human Aryl Hydrocarbon Receptor (Ahr) (AID 2282930). To be noted: HepG2 AhR cis-factorial reporter transcription; actives raise or lower the signal. The gist of the method:
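Transient MRTU transfection of HepG2 → 24 h compound exposure → total RNA, oligo(dT) RT → PCR, 6-FAM extension, HpaI cut → CE fluorescence. DMSO = baseline; bidirectional curve fit.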

The nature of experiment [6]: ATG_AP_1_CIS: Attagene CIS-FACTORIAL HepG2 Assay for human Activator Protein 1 (AP-1) (AID 2282931). To be noted: HepG2 Attagene cis-factorial AP-1 reporter mRNA; actives raise or lower the signal. In short, it runs like this: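 After 24 h incubation with test chemical, RNA from transfected HepG2 cells was reverse-transcribed, amplified, fluorescently labelled and digested before capillary electrophoresis. Reporters were driven by cis-regulatory promoters; activity fitted bidirectionally versus DMSO.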

Experiment [7] is described as follows: ATG_AP_2_CIS: Attagene CIS-FACTORIAL HepG2 Assay for human Activator Protein 2 (AP-2) (AID 2282932). To be noted: HepG2 AP-2 cis-reporter, Attagene transcription factor profiling; actives raise or lower the signal. In short, it runs like this:
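Endogenous transcription factor activity is reported through transfected multiplex reporter constructs in HepG2, after 24 h of compound exposure. Transcripts were quantified by RT-PCR and capillary electrophoresis of fluorescent fragments. Bidirectional fit against DMSO.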

Experiment [8] can be described thus: ATG_BRE_CIS: Attagene CIS-FACTORIAL HepG2 Assay for human Bone Morphogenetic Protein (BMP) Response Element (BRE) (AID 2282933). The conditions noted are these: HepG2 BMP response element reporter, Attagene transcription factor profiling; actives raise or lower the signal. In short, it runs like this:
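Endogenous transcription factor activity read in transiently transfected HepG2 cells after 24 h chemical exposure. Bidirectional curve fitting against DMSO; readout is reporter transcript level by RT-PCR with capillary electrophoresis of labelled products.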

For experiment [9], the target named is Retinoic acid receptor alpha (Homo sapiens) (UniProt P10276). In words: ATG_DR5_RAR_CIS: Attagene CIS-FACTORIAL HepG2 Assay for human Retinoic Acid Receptor Alpha (RARE), DR5 submotif (AID 2282934).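 For AC50: reporter responds to endogenous RAR alpha beta and gamma in HepG2 not RARA alone.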 To be noted: HepG2 Attagene cis-factorial RARE DR5 reporter, mRNA; actives raise or lower the signal. In short, it runs like this: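 Transient MRTU transfection of HepG2; 24 h compound treatment; TriZol RNA, oligo(dT) RT, PCR, FAM labelling, capillary electrophoresis. Bidirectional fit vs DMSO. Endogenous TF activity at DR5 RARE.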

Experiment [10] in a line: ATG_CRE_CIS: Attagene CIS-FACTORIAL HepG2 Assay for human cAMP Responsive Element (CRE) binding protein 3 (AID 2282926). To be noted: HepG2 CRE cis-reporter, Attagene multiplexed mRNA; actives raise or lower the signal. The gist of the method:
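Induced reporter mRNA from a CRE cis element, measured in HepG2 among many multiplexed units at 24 h. Detection used RT-PCR plus capillary electrophoresis of fluorescent fragments; DMSO served as negative control.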

Chain of Aryl hydrocarbon receptor (Homo sapiens) (P35869 whole entry, looked up): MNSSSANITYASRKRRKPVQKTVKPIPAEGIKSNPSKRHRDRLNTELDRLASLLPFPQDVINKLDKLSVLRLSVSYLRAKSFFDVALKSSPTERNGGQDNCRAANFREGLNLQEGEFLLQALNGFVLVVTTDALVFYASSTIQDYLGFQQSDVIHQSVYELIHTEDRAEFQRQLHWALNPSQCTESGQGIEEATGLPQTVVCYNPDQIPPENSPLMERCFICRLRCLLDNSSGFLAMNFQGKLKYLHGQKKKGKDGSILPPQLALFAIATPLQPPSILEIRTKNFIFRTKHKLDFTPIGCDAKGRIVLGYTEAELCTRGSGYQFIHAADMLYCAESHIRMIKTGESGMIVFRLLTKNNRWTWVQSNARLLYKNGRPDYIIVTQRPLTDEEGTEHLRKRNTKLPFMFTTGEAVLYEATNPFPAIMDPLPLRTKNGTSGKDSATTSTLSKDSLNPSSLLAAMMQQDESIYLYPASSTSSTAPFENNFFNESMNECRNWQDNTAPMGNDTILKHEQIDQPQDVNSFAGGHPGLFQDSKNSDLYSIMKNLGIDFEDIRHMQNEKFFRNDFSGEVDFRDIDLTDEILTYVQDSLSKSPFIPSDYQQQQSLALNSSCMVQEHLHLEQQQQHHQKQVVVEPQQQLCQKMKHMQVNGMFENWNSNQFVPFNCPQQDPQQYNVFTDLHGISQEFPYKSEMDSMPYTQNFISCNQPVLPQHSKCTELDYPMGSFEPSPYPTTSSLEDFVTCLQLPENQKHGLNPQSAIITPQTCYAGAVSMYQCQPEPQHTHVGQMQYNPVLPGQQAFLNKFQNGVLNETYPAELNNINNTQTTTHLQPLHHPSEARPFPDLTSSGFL
Chain of Retinoic acid receptor alpha (Homo sapiens) (P10276 whole entry, looked up): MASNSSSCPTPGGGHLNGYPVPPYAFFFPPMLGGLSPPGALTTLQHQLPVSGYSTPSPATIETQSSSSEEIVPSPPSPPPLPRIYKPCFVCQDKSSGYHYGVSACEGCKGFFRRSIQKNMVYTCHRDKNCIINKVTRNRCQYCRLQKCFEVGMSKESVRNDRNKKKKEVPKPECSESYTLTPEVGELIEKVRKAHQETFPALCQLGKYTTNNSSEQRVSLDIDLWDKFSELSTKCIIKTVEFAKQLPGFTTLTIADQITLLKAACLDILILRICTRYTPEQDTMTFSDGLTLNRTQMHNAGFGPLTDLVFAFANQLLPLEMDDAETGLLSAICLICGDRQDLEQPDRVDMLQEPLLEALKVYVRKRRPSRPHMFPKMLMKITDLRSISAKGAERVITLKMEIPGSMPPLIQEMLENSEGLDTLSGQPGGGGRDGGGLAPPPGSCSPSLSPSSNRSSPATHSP
Chain of CCAAT/enhancer-binding protein beta (Homo sapiens) (P17676 whole entry, looked up): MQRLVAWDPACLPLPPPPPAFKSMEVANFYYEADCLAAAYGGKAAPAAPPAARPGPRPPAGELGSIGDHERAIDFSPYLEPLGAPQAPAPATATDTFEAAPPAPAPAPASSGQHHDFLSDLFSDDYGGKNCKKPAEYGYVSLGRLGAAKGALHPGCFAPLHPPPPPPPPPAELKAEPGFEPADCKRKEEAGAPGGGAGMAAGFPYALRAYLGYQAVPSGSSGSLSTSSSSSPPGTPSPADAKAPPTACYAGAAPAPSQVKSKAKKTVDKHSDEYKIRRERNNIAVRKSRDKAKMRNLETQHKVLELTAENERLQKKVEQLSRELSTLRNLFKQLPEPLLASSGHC

For the compound `Oc1cccc(O)c1`, the compound was classed as inactive in experiment [1], in experiment [2], in [3], in [4], in experiment [5] and in experiment [6]. Besides, the compound was classed as inactive in experiment [7] and in experiment [9]. Further, the AC50 in experiment [8] was 29.7 µM (active).
Take `CC1=C(/C=C/C(C)=C/C=C/C(C)=C/C(=O)O)C(C)(C)CCC1`: the result in experiment [1], in experiment [3], in experiment [4], in [5], in experiment [6] and in [7] was inactive. Further, the compound was called inactive in experiment [8]. In addition, the half-maximal activity concentration (AC50) in [2] was 6.62 µM (active) and 193 nM (active); in experiment [3], 75.8 µM (active); in experiment [4], 763 nM (active); in experiment [6], 42 µM (active).
Regarding `CN1CCN(c2ccccc2/C=C2\SCCN(c3ccc(Cl)c(Cl)c3)C2=O)CC1`, in experiment [1], the AC50 is 5.01 µM (active). In addition, the call in experiment [10], in experiment [2], in [3], in [4], in experiment [5] and in [6] was inactive. Besides, the result in experiment [7] and in experiment [9] was inactive.
`C[C@@H]1C[C@H]2[C@@H]3CCC4=CC(=O)C=C[C@]4(C)[C@@]3(F)[C@@H](O)C[C@]2(C)[C@@]1(O)C(=O)COP(=O)(O)O`: the result in [10], in experiment [2], in [3], in [4], in [5] and in experiment [6] was inactive. For the same compound, the compound was called inactive in experiment [7].
In the case of `O=C(OCCOCCOC(=O)c1ccccc1)c1ccccc1`, the compound was called inactive in experiment [1], in experiment [2], in experiment [3], in experiment [4], in experiment [6] and in [7]. Besides, the compound was classed as inactive in experiment [9]. The AC50 in [5] is 71.3 µM (active).
`CCCCCCCCCCCCN1CCCC1=O`: the compound was classed as inactive in [1], in experiment [10], in [2], in experiment [3], in [4] and in experiment [5]. In addition, the result in [6], in [7] and in [9] was inactive.
Turning to `Nc1cccc2c(N)cccc12`, the compound was classed as inactive in experiment [1], in [10], in experiment [2], in experiment [3], in [4] and in [7]. Further, the outcome in experiment [8] and in [9] was inactive. The AC50 is 2.85 µM (active) in experiment [5] and 77.7 µM (active) in [6].
In the case of `O=C(O)c1ccccc1C(c1ccc(O)cc1)c1ccc(O)cc1`, the outcome in [10], in experiment [2], in experiment [3], in experiment [4], in experiment [5] and in [6] was inactive. Besides, the call in experiment [7] and in experiment [9] was inactive. For the same compound, in experiment [5], the AC50 was 64.8 µM (active).
With `CCCCC(CC)COC(=O)CCCCC(=O)OCC(CC)CCCC` (configuration not stated), the compound was called inactive in [1], in [10], in experiment [2], in [3], in experiment [4] and in experiment [6]. The compound was classed as inactive in [7] and in [9]. Also, the AC50 in experiment [5] was 87.3 µM (active).
As for `c1ccc2c(c1)ccc1ccccc12`, the result in [1], in experiment [10], in experiment [2], in experiment [3], in [4] and in experiment [5] was inactive. For the same compound, the result in experiment [6], in experiment [7] and in [9] was inactive.
On to `CCCCCCCCCCCCCCCS(=O)(=O)Oc1ccccc1`, for which the result in [1], in experiment [2], in [3], in [4], in [5] and in experiment [6] was inactive. Also, the compound was called inactive in [7], in experiment [8] and in [9].
Consider `CCN(CC)CCNc1ccc(CNC=O)c2sc3ccc(OC)cc3c(=O)c12`, for which the compound was classed as inactive in experiment [1], in [3], in experiment [4] and in [5]. In addition, the AC50 in experiment [2] is 879 nM (active); in [6], 0.216 µM (active); in experiment [7], 0.496 µM (active); in experiment [9], 0.457 µM (active).
Take `CCCCCCCC(=O)O`: the compound was called inactive in experiment [10], in experiment [2], in [3], in [4], in [5] and in [6]. The outcome in [7] was inactive.
`c1ccc2cc3c(ccc4ccccc43)cc2c1`: the outcome in [10], in experiment [2], in experiment [3], in experiment [4], in [6] and in experiment [7] was inactive. The compound was classed as inactive in experiment [9]. The AC50 in experiment [4] was 1.7 µM (active) and 1.25 µM (active) and 3.19 µM (active); in experiment [6], 2.33 µM (active).
Consider `CCc1ccc(CCOc2ccc(CC3SC(=O)NC3=O)cc2)nc1` (configuration not stated), for which the result in [1], in experiment [2], in experiment [3], in [4], in experiment [5] and in [6] was inactive. The compound was called inactive in experiment [7] and in [8].
`CCC(C)(C)C1CCC(O)CC1` (configuration not stated): the call in experiment [1], in experiment [10], in experiment [2], in [3], in experiment [4] and in [5] was inactive. The call in experiment [6], in experiment [7] and in [9] was inactive. Moreover, the values for the half-maximal activity concentration (AC50) in experiment [4] and in [5] were 172000 nM (active) and 48.2 µM (active), respectively.
As to `NC(=O)N(O)[C@@H]1C=C[C@H](Oc2cccc(Oc3ccc(F)cc3)c2)C1`, the compound was classed as inactive in experiment [1], in [2], in experiment [4], in experiment [5], in experiment [6] and in experiment [7]. The result in experiment [8] and in experiment [9] was inactive. Besides, the AC50 is 22.6 µM (active) in experiment [10] and 7.56 µM (active) in experiment [3].

A word on the AC50: it is the concentration at which the activity in the assay is half-maximal.
